# Compounds with a hit are over-represented: about 2.4% of the library has one in this group of screens.
# PLCb3 inh = human PLC-beta3 inhibitors, primary screen, biochemical, fluorescence. AID 720704, 2013. inhibition, % at 12.2 µM. actives 0.18% (n = 370,000). 1-phosphatidylinositol 4,5-bisphosphate phosphodiesterase beta-3 (Homo sapiens), Q01970. Purified PLC-beta3, fluorogenic substrate;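 further: 0% = median of compound wells on plate and 100% = full blocker control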
# MBD2 DNA inh = inhibitors of MBD2 binding to methylated DNA, primary screen, biochemical, TR-FRET, DNA-binding domain, human; Methyl-CpG-binding domain protein 2 (Homo sapiens), Q9UBB5; MBD2 binding to methylated oligonucleotide; inhibition, % at 4.4 µM; actives 0.31% (n = 370,000); AID 686964, 2013; in the data active means inhibition above about 13%
# PLC-gamma1 inh = PLC-gamma1 enzyme inhibitors, primary screen, biochemical, fluorescence, purified enzyme. 1-phosphatidylinositol 4,5-bisphosphate phosphodiesterase gamma-1 (Homo sapiens), P19174. fluorogenic substrate. inhibition, % at 12.2 µM. actives 0.84% (n = 370,000); in the data active means inhibition above about 9.5%
# LEDGF integ inh = blockers of LEDGF/p75-dependent integrase strand transfer – biochemical, TR-FRET, high throughput, primary screen. HIV-1 integrase (with human LEDGF/p75). TR-FRET IN-LEDGF/p75 DNA integration, Eu/Cy5. inhibition, % at 3.7 µM. actives 0.64% (n = 370,000). AID 743269, 2014;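 active means inhibition above the screen-wide mean plus 3 SD, cut at about 13% in these data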;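 further: signal is the Cy5 over europium emission ratio at 671 and 618 nm; 0% = plate median of compound wells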
# UHRF1 MBD2 ctr = UHRF1 methylated DNA binding inhibitors, primary screen, counter-screen for MBD2 inhibitor project, biochemical, TR-FRET, human UHRF1, single concentration | E3 ubiquitin-protein ligase UHRF1 (Homo sapiens), Q96T88 | UHRF1 binding to methylated oligo | inhibition, % at 4.4 µM | actives 0.75% (n = 370,000); in the data active means inhibition above about 21%;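 further: UHRF1 SRA domain binding a hemimethylated CpG hairpin DNA probe; 0% = median of test compound wells and 100% = reference inhibitor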
# PLCgamma1 ctr = PLC-gamma1 enzyme inhibitors, counter-screen for PLC-beta3 inhibitor project, biochemical, fluorescence; shares compounds with PLC-gamma1 inh; purified PLC-gamma1, fluorogenic substrate; inhibition, % at 12.3 µM; actives 3.1% (n = 3,300); in the data active means inhibition above about 9.5%
# PLCb3 confirm = PLC-beta3 inhibitor confirmation, biochemical, fluorescence, purified enzyme. AID 743261, 2014. shares compounds with PLC-gamma1 inh. inhibition, % at 12.3 µM. fluorogenic substrate fluorescence. actives 1% (n = 3,300)
# The depositor's hits bear a star; · = no result given. Unless noted, no stated cut-off is given here; in the data, active means inhibition above about 11%; inactive means the rest.
SMILES,PLCb3 inh,MBD2 DNA inh,PLC-gamma1 inh,LEDGF integ inh,UHRF1 MBD2 ctr,PLCgamma1 ctr,PLCb3 confirm
CCC(C)NCCCCOc1ccc(Cl)cc1C (stereo not drawn),4,1,12*,0,5,7,3
C=CCN1[C@H](C)COc2cc(N3CCCC3)ccc2S1(=O)=O,-2,-3,-3,-4,0,·,·
COc1cc(/C=N\NC(=O)c2ccccc2F)ccc1Oc1ccc([N+](=O)[O-])cn1,0,-2,9.6*,3,2,-1,2
CCOC(=O)C1=C(c2ccccc2)N=c2s/c(=C\c3cc(OC)c(OC)c(OC)c3)c(=O)n2C1c1cccs1 (stereo not drawn),-5,1,0,-1,-4,·,·
S=c1[nH]nc(-c2ccccc2Cl)n1/N=C/C=C/c1ccco1,-11,-3,-1,13,4,·,·
COc1ccc(OCc2cc(C(=O)NC(C)Cn3cncn3)no2)c(Cl)c1 (stereo not drawn),-8,9,11*,7,27*,-9,-7
COCC(=O)N[C@@H]1C[C@@H]2O[C@H](CO)CC[C@@H]2O[C@@H]1CCc1ccc(-c2ccccc2)cc1,-3,6,1,-3,6,·,·
Cc1ccc(CNC(=O)Cn2cccc2C(=O)c2ccccc2)cc1,3,3,12*,3,3,-6,-5
COc1ccccc1C(=O)COC(=O)/C=C/c1ccccc1,-3,-8,9.6*,4,-1,-6,-12
CC(=O)NC(c1ccco1)c1cc(Cl)c2ccccc2c1O (stereo not drawn),-56,1,-46,-1,0,·,·
CCOC(=O)c1c(NC(=S)N2CCN(C)CC2)sc(C)c1-c1ccccc1,-3,1,11*,3,-2,-7,-4
O=C1CC(N2CCN(Cc3ccccc3)CC2)C(=O)N1c1ccccc1 (stereo not drawn),5,-2,11*,4,1,-9,-1
COc1ccc(CNCCS(=O)(=O)NCc2ccc(OC)cc2)cc1,3,-1,13*,2,0,-8,-2
CC(C)C[C@H](NC(=O)c1ccc(OC2CCN(C(=O)C3CC3)CC2)cc1)C(N)=O,-4,3,9.7*,2,4,-2,-5
Cc1nc(Nc2c(Cl)cccc2Cl)sc1C(=O)Nc1ccccc1,7,5,9.6*,4,5,-1,0
C[n+]1cc(C(O)(c2ccccc2)c2ccccc2)n2ccccc21,2,4,-1,-1,1,·,·
O=S1(=O)c2ccc(N3CCSCC3)cc2Oc2ccccc2CN1Cc1cn(Cc2ccc(C(F)(F)F)cc2)nn1,2,3,0,4,4,·,·
COc1cccc(NC(=O)Nc2nc3ncccn3c2-c2ccc(C)cc2)c1,-226,4,-180,-1,-2,·,·
COc1ccccc1CNC(=O)C1CCC(=O)N(CCCN2CCCC2=O)C1 (stereo not drawn),2,-1,9.9*,-2,6,-4,-2
NS(=O)(=O)c1ccccc1,11*,0,15*,3,1,0,-6
O=C(O)c1ccccc1N1C(=O)C2C3c4ccccc4C(Br)(c4ccccc43)C2C1=O (stereo not drawn),-4,-3,18*,7,0,0,2
COc1cc(NCc2ccccc2O)c2ncccc2c1,-31,-1,-21,1,0,·,·

# Source: PubChem BioAssay (The Scripps Research Institute Molecular Screening Center)
